Laboratory results taken from PubChem BioAssay AID2108 (National Center for Advancing Translational Sciences (NCATS), 2009).
Inconclusive results are not listed. Activity calls are given as the source filed them. The call rests on the fitted dose curve; in most records, active means well fitted curve in the direction sought with a large enough effect; inconclusive means small, poorly fitted or top-dose-only effect, or effect the other way, or another doubt; inactive means no such curve, though single readings can be large or run the other way.

molecular target: Alpha-galactosidase A (Homo sapiens) (UniProt P06280); experiment: Confirmation of Inhibitors of Human alpha-Galactosidase Using Spleen Homogenate; conditions: alpha-galactosidase enzyme activity; series mostly up to 56.2 µM; activity change: at the top concentration; further: 0% is about no effect
Sequence (P06280 32-429 limits assumed): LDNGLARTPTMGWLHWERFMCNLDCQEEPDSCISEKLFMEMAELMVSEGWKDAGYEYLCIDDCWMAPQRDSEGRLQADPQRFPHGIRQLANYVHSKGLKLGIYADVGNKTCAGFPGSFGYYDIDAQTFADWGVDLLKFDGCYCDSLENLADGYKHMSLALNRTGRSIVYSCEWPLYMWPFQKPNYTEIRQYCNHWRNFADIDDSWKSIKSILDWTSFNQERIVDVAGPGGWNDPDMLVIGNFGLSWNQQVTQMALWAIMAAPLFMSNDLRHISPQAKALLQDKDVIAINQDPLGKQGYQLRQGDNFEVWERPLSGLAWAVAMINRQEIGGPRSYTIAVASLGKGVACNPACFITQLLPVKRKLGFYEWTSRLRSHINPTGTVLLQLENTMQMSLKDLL
Text: NIH Chemical Genomics Center [NCGC]
NIH Molecular Libraries Probe Production Centers Network [MLPCN]
Assay Submitter (PI): Wei Zheng
Alpha-galactosidase is a homodimeric glycoprotein that hydrolyzes the terminal alpha-galactosyl moieties from glycolipids and glycoproteins. Deficiency of this enzyme results in Fabry Disease with progressive accumulation of globotriaosylceramide and other glycosphingolipids in vascular endothelial cells that causes renal failure, myocardial infarction and stroke, and premature death in patients. It has been reported that the improper folding and trafficking of alpha-galactosidase resulting from genetic mutations may account for a significant number of Fabry patients. […] We optimized this alpha-galactosidase assay in 1536-well plate format for identification of novel small molecule inhibitors or activators with structures other than the sugar analogs in order to develop new pharmacological chaperones. In particular, this assay is directed towards discovering compounds active in more natural setting, tissue homogenate, that may have been missed by screens of the purified enzyme under more stringent conditions. This assay attempted to confirm hits from the primary screening.
NCGC Assay Protocol Summary:
This is a fluorogenic enzyme assay with 4-methylumbelliferyl-alpha-D-galactopyranoside as the substrate and human spleen homogenate containing alpha-galactosidase as the enzyme preparation. Upon hydrolysis of this fluorogenic substrate, the resulting product, 4-methylumbelliferone (which excites at 365 nm and emits at 440 nm) can be detected by a fluorescence plate reader. Data were normalized to the controls for basal activity (without enzyme) and 100% activity (with enzyme). The AC50 values were determined from concentration-response data modeled with the standard Hill equation.
Assay buffer: 50 mM citric acid (titrated with potassium phosphate to pH 5.0), 0.01% Tween-20 (pH 5.0 is an optimal condition for this enzyme assay)
1536-well assay protocol for the alpha-galactosidase from human spleen homogenate:
(1) Add 2 ul/well spleen homogenate (1 ug)
(2) Add 23 nL compounds in DMSO solution. The final titration was 0.5 nM to 58 uM.
(3) Add 2 ul of substrate (1 mM final)
(4) Incubate at 37C for 40 min
(5) Add 2 ul stop solution (1M NaOH and 1M Glycine mixture, pH 10)
(6) Detect the assay plate in a ViewLux plate reader (PerkinElmer) with Ex=365 nm and Em=440nm.
Keywords: Alpha-galactosidase, Fabry Disease, pharmacological chaperone, chaperone therapy, high throughput screening, alpha- galactosidase inhibitor, MLSMR, MLSCN, NIH Roadmap, qHTS and NCGC

SMILES	activity change	outcome
O=c1[nH]c(CN2CC=C(c3ccccc3)CC2)nc2scc(-c3cccs3)c12	-0.863% (inactive)	
O[C@@H]1[C@H](O)[C@H]2[C@@H](O)CCN2C[C@@H]1O	-6.64% [at 287 µM] (inactive)	
Cc1cc(/C=C2/C(=O)NC(=O)N(Cc3ccco3)C2=O)c(C)n1-c1ccc(C(=O)O)cc1	1.17% (inactive)	
Cc1ccc2c(CN3CC=C(c4ccccc4)CC3)cc(=O)oc2c1C	0.701% (inactive)	
CC(=O)[O][Hg][c]1ccccc1	4.67% [at 287 µM] (inactive)	
C/C=C(/C)C(=O)O[C@H]1C(C)=C2C([C@@H]1OC(=O)CCCCCCC)[C@@](C)(OC(C)=O)C[C@@H](OC(=O)CCC)[C@@]1(O)[C@H]2OC(=O)[C@@]1(C)O (stereo partly drawn)	-13.8% (inactive)	
CC(C)(C)c1cc(C=C(C#N)C#N)cc(C(C)(C)C)c1O	-10.5% (inactive)	
CC(=O)Nc1ccc(OC(=O)c2ccccc2N)cc1	6.81% [at 23.6 µM] (inactive)	
OC[C@@H]1[C@@H](O)[C@H](O)[C@H]2[C@@H](O)CCN21	-8.3% (inactive)	
Cc1cc(C(=O)CS(=O)(=O)c2ccc(F)cc2)cc(C)c1OC(=O)N(C)C	2.73% [at 23.6 µM] (inactive)	
CCOc1ccc2cc(C#N)c(=O)oc2c1	1.36% (inactive)	
O[C@H]1[C@H](O)[C@@H](O)CN2CC[C@H](O)[C@H]12		inactive
COc1ccc(Cc2nccc3cc(OC)c(OC)cc23)cc1OC	-3.36% (inactive)	
O=C(O)c1ccccc1-c1c2cc(Br)c(=O)cc-2oc2[c]([Hg])c(O)c(Br)cc12	-13.4% [at 287 µM] (inactive)	
CCCCC/C=C\C/C=C\C/C=C\C/C=C\CCCC(=O)NCCCC(=O)O	-14.3% (inactive)	
Cc1[nH]c2ccccc2c1C1=CCNCC1	0.948% (inactive)	
Cc1cc(/C=C2\C(=O)NC(=O)N(c3ccc(F)cc3)C2=O)c(C)n1-c1ccc(C(=O)O)cc1	0.884% (inactive)	
C/C(O)=C(/C#N)C(=O)Nc1cc(Br)ccc1Br	-8.06% (inactive)	
